Experimental data reported in PMC4336329 (PLoS ONE, 2015).
About 2,200 (0.71%) of roughly 310,000 compounds showed an effect of 50% or more. Effects have a minus sign here. Only a selection was taken, and strong results are over-represented in it overall.

Target: human ether-à-go-go-related gene (hERG) potassium channel (human, UniProt Q12809)
Assay: primary screen, population patch clamp on CHO cells stably expressing hERG; higher = less effect of the substance

Sequence of human ether-à-go-go-related gene (hERG) potassium channel (Q12809 whole entry, looked up): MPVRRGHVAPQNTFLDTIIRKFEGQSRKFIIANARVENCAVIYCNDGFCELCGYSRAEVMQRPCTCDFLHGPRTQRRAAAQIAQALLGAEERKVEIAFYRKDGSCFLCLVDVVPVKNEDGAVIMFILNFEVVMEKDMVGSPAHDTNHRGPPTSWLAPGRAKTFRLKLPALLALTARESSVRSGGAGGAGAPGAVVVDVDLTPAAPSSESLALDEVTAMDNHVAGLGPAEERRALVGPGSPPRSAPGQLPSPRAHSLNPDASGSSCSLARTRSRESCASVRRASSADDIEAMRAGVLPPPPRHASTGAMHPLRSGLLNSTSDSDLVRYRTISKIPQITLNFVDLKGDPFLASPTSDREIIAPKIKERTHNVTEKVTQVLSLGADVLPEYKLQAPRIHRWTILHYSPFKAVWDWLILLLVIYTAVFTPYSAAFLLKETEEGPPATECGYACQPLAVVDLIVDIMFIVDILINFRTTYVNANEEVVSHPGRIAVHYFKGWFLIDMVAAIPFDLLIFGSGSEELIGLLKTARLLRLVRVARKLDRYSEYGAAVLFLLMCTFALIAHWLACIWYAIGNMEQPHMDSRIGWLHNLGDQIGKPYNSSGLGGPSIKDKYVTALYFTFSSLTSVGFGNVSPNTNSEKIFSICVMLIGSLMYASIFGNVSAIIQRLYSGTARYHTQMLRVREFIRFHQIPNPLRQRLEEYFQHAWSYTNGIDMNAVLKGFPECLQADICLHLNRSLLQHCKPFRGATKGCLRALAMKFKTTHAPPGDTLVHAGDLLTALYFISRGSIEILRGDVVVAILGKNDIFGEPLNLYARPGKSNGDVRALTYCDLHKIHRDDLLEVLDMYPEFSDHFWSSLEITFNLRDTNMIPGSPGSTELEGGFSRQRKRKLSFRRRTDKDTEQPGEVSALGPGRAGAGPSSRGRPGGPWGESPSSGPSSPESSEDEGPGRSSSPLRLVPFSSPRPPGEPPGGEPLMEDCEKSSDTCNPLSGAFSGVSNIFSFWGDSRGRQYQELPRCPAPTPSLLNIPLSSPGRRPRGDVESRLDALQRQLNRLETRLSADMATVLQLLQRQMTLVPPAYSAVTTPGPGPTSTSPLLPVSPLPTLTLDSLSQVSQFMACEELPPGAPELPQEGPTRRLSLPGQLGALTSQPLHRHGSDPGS

Structure (SMILES)	hERG current change (%, negative = inhibition) at 1uM
Cc1occc1-c1nnc(SCC(=O)Nc2nccs2)n1Cc1ccco1	3.28%
COc1cccc(-c2nn(-c3ccc(C)cc3)cc2C(=O)NCC2CCCO2)c1 (stereo not drawn)	-0.814%
Cc1ccccc1C(=O)Nc1ccnn1C1CCN(CCCc2ccccc2)CC1	-84.5%
CCOc1ccccc1C(=O)NC1CCN(CC(=O)Nc2cc(OC)ccc2OC)CC1	-25.6%
Cc1cccc(CN2C[C@]34C=C[C@@H](C[C@@H]3S2(=O)=O)O4)c1	10.3%
COCCCN=Cc1c(-c2ccccc2)[nH]n(-c2nc3ccccc3s2)c1=O	-55.9%
COc1cccc(/C=N/NC(=O)NC23CC4CC(CC(C4)C2)C3)c1O	6.53%
Cc1ccc(S(=O)(=O)N2CCC(=O)N(CCOCc3cccc(F)c3)CC2)cc1	7.15%
CN(CC(=O)Nc1ccccc1Cl)C(=O)COC(=O)c1nc(Cl)c(Cl)c(Cl)c1Cl	9.88%
COc1ccccc1CNC(=O)C1CCN(Cc2nc(-c3cccc(Cl)c3)oc2C)CC1	-68.3%
Cc1ccc(-c2nn(-c3ccccc3)cc2/C=N/n2c(-c3cccs3)n[nH]c2=S)cc1	15%
Cc1csc2nc(NC(=O)c3ccccc3)sc(=O)c12	8.93%
CCC1C(=O)C(C)(C)C(=O)OC1c1ccc([N+](=O)[O-])cc1 (stereo not drawn)	9.82%
COc1cccc(C(=O)CN(C(=O)c2ccc(Cl)cc2Cl)N2C(=O)c3ccccc3C2=O)c1	8.71%
CC[C@@H]1CN(C)[C@H]2Cc3c([nH]c4ccccc34)C(=O)C[C@@H]1[C@@H]2C(=O)OC	11.8%
CSc1nc2nc3c(c(=O)n2[nH]1)CCC3	1.88%
O=[N+]([O-])c1cc(C(F)(F)F)cc([N+](=O)[O-])c1NN=C1CCCCC1	9.66%
O=C(CN1CCN(CC(=O)Nc2ccc3c(c2)OCO3)CC1)Nc1ccc(F)cc1	-83.5%
COC(=O)c1ccc(NC(=S)Nc2ccc(O)cc2)cc1	5.34%
Nc1nc(N2CCOCC2)nc2ccccc12	-8.34%
CN(CC(=O)Nc1ccccc1Cl)C(=O)COC(=O)/C=C/c1ccc(C(F)(F)F)cc1	16.2%
O=C(NC1CCN(Cc2cccc([N+](=O)[O-])c2)CC1)c1ccccc1	-3.19%

Structure (SMILES)	hERG current change (%, negative = inhibition) at 1uM
O=C(Nc1ccncc1)C1COc2ccccc2O1 (stereo not drawn)	1.88%
O=C1C=C(O)C(n2cncn2)C(c2ccc(F)cc2)C1 (stereo not drawn)	-9.66%
O=Cc1c(NCc2ccccc2)c2ccccc2[nH]c1=O	12.6%
Cc1cc(C)cc(-c2nnc(SCC(=O)c3ccc4c(c3)OCCO4)o2)c1	16%
COc1ccc2cc(C3(C)NC(=O)N(CC(=O)Nc4c(C)n(C)n(-c5ccccc5)c4=O)C3=O)ccc2c1 (stereo not drawn)	0.395%
CCN(CC)c1ccc(/C=N/NC(=O)CNC(=O)c2ccccn2)cc1	-7.85%
COc1ccc(CC(=O)Nc2c(C(=O)N3CCN(c4ccccc4OC)CC3)oc3ccccc23)cc1OC	9.46%
C=CCn1c(SCC(=O)O)nnc1-c1cccs1	9.03%
COc1ccc(-c2cc(C3CCN(Cc4ccc([N+](=O)[O-])cc4)CC3)[nH]n2)cc1	-44.3%
COc1ccc(N2CCN(C(=O)c3ccc(F)cc3)CC2)c([N+](=O)[O-])c1	-38.3%
Br.CCc1ccc(C2=CSC3=NCCN23)cc1	1.72%
COc1ccc(C(=O)CSc2nc(-c3ccccn3)nc(C)c2Cl)cc1	13%
O=C(NCCc1ccccc1F)/C(=C/c1cccnc1)NC(=O)c1ccccc1	-3.24%
COCCn1c(SCC(=O)N2CCCCC2)nc2ccccc2c1=O	-30.8%
CC(C)CN1CCN(Cc2nc3ccccc3s2)CC1CCO (stereo not drawn)	-5.53%
O=C(CSc1ccc2nnc(-c3ccncc3)n2n1)Nc1ccc2c(c1)OCO2	13.8%
O=[N+]([O-])c1ccc(C2=CSC3=NCCN23)cc1	-0.955%
CC(C)(C)C(=O)Nc1scc(-c2ccc(-c3ccccc3)cc2)c1C(=O)O	21.8%
C/C(=N\N=C(c1ccccc1)c1ccccc1)c1ccco1	5.46%
Cc1ccc(C(=O)c2c3ccc([N+](=O)[O-])cc3[n+]([O-])n2CCC[NH3+])cc1.O=C([O-])C(F)(F)F	-14.7%
COc1ccc(C(=O)CCN2CCN(c3ccc(OC)cc3)CC2)cc1	-74.1%
C=CCNC(=O)c1cc2c(=O)n3cc(C)ccc3nc2nc1NCC1CCCO1 (stereo not drawn)	-82%

Structure (SMILES)	hERG current change (%, negative = inhibition) at 1uM
CCn1cc(C(=O)NCCCN(CC(C)C)CC(C)C)c(=O)c2cc(S(=O)(=O)N(C)C3CCCCC3)ccc21	-6.68%
OCCNC(=S)NCCc1ccccc1	9.19%
O=C(NCc1cc(C(F)(F)F)cc(C(F)(F)F)c1)C1CC(c2cccc(F)c2)=NO1 (stereo not drawn)	2.14%
O=C(NC1CC2CCC(C1)N2Cc1ccccc1)c1cccc(F)c1 (stereo not drawn)	-17.5%
COc1cccc(-n2c(SCC(=O)NC(C)(C)C)nnc2-c2ccoc2C)c1	-3.46%
O=C1OC(Nc2ccc(Cl)cn2)c2ccccc21 (stereo not drawn)	2.2%
Cc1cccc(Nc2nc(N)nc(CN3CCN(C)CC3)n2)c1	-5.33%
CCOC(=O)C[n+]1c(C)csc1C.[Br-]	9.26%
O=C(Nc1cccc(Oc2ccc3c(c2)C(=O)NC3=O)c1)c1cccs1	-2.79%
N=c1c(C(=O)NCc2ccco2)cc2c(=O)n3ccccc3nc2n1CC1CCCO1 (stereo not drawn)	-84.3%
O=C(Cc1cccs1)Nc1nnc(SCc2cccc3ccccc23)s1	-3.03%
O=C(Cn1cnc2ccccc21)Nc1ccc(C(=O)O)cc1.O=C(O)C(=O)O	-52.9%
CCC1CCCN1Cn1cnc2c([nH]c3ccc(C)cc32)c1=O (stereo not drawn)	-54.9%
O=C(NC1CC2CCCC(C1)N2Cc1ccc(F)cc1)c1ccc(F)cc1 (stereo not drawn)	-38.3%
CS(=O)(=O)Nc1ccc(C(=O)N2CCN(c3ccccc3F)CC2)cc1	-69.2%
CC(=O)N1C[C@H](O)C[C@H]1C(=O)O	-19%
O=C(CN1CCN(C(=O)c2ccccc2)CC1)Nc1ccc(Br)cn1	-72.1%
COc1cc(CN2CCC(CO)(Cc3cccc(C(F)(F)F)c3)CC2)ccc1F	-15.9%
Cc1nc(OCc2c(C)noc2C)c2ccccc2n1	13.1%
CCOc1ccccc1CN1CCC(n2nccc2NC(=O)CCCc2ccccc2)CC1	-29.2%
COc1ccc(-n2c(SCC(=O)Nc3nccs3)nnc2-c2ccccc2)cc1	13.9%
O=[N+]([O-])c1ccc(N2CCN(c3ccccc3Cl)CC2)cn1	-10%

Structure (SMILES)	hERG current change (%, negative = inhibition) at 1uM
COc1ccc(-n2nc([N+](=O)[O-])c(=NC3CCN(Cc4ccccc4)CC3)n2O)cc1	-6.46%
CC(OC(=O)CC1CCCCC1)C(=O)Nc1cccc(C#N)c1 (stereo not drawn)	6.92%
COc1ccc(F)cc1S(=O)(=O)NCC(c1ccc2c(c1)OCO2)N1CCN(C)CC1 (stereo not drawn)	-12.6%
CC(C)C(=O)C1=Cc2cc([N+](=O)[O-])ccc2OC1N1CCOCC1 (stereo not drawn)	9.39%
Cc1ccc(-c2sc(C)nc2CC(=O)O)cc1	7.75%
COc1ccccc1N1CCN(CC(=O)Nc2ccc3c(c2)OCCO3)CC1	-0.304%
CCOc1ccc(S(=O)(=O)N(CC(=O)NCc2cccnc2)c2ccc(F)cc2)cc1	-67.2%
CCOC(=O)C1(CCOc2ccccc2)CCN(Cc2ccc(OCCO)cc2)CC1	-85.1%
C/C(=N/N1CCN(c2ccccc2)CC1)c1cccc([N+](=O)[O-])c1	8.81%
CCCN1CCN(CCCNC(=O)c2ccc3c(c2)NC(=O)c2ccccc2S3)CC1	9.21%
CC1CCCC(NC(=O)CSc2nnnn2C)C1C (stereo not drawn)	13.2%
COc1ccccc1-c1noc(CSc2nc(C)cc(=O)[nH]2)n1	19.4%
CCCCCn1c(=NC(=O)c2ccco2)c(C(=O)OCC)cc2c(=O)n3ccccc3nc21	-30.9%
O=C(NCCc1nc2ccccc2[nH]1)/C(=C/c1ccc2c(c1)OCO2)NC(=O)c1ccccc1	-14.2%
CC(OC(=O)C(C)Oc1ccccc1)C(=O)Nc1ccc(S(=O)(=O)N2CCCCC2)cc1 (stereo not drawn)	12.9%
CN(C)CCCOc1ccc2c(c1)Sc1ccccc1CC2=O.Cl	-53.3%
CN1CCN(c2ccc(NC(=O)c3ccc([N+](=O)[O-])o3)cc2Cl)CC1	-13.7%
O=C(CN1CCN(C/C=C/c2ccccc2)CC1)NC(=O)NC1CCCCC1	-69.7%
O=C(Nc1nnc(-c2ccccc2)s1)c1ccccc1F	13.3%
O=C(Nc1cc(=O)[nH]c2ncnn12)c1ccc(Cl)cc1Cl	-2.66%
CC(=O)N1C(=O)C2(C(C#N)=C(N)Oc3c2c(C)nn3-c2ccccc2)c2ccccc21 (stereo not drawn)	11%
